Hit rate of the full screen: of about 330,000 compounds, about 4,100 (1.2%) were called active. Another 2% or so got no clear call; they are omitted. The calls were made as follows: active = max response of -50% or lower; inconclusive = between -30% and -50%; inactive = -30% or higher. The list comes from a sample in which actives are over-represented; it also holds similar structures and randomly drawn compounds.
% is scaled to controls: 0 for no effect and ±100 for the full control effect.

Chain of Phosphatidylinositol 5-phosphate 4-kinase type-2 alpha (Homo sapiens) (P48426 whole entry, looked up): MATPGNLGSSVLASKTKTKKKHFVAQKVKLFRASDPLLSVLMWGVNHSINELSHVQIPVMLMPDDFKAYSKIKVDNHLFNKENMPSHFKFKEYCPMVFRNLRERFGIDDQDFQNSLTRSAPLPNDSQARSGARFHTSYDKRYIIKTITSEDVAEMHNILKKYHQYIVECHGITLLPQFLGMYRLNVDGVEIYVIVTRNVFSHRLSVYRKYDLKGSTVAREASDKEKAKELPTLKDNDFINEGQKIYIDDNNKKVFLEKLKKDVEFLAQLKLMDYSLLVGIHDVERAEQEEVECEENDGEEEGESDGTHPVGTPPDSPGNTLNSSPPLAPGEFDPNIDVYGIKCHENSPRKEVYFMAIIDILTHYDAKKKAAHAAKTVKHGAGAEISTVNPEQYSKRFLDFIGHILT

The assay concerns the target Phosphatidylinositol 5-phosphate 4-kinase type-2 alpha (Homo sapiens) (UniProt P48426). Briefly: qHTS for Inhibitors of phosphatidylinositol 5-phosphate 4-kinase (PI5P4K). Also: value at the top dose of about 77 µM. The note with it: PI5P4Kalpha enzyme, ADP-Glo luminescence, 60 min; hits give low values. The method in brief:
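Human PI5P4Kalpha with substrate in 0.038 M HEPES pH 7.4, 0.28 mM EGTA, 0.1% CHAPS, 5% DMSO; reaction started with 5 microM ATP (final), 60 min at room temperature. ADP formed read by ADP-Glo luminescence.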
In general terms: qHTS replaces the single test concentration by a dilution series.
As to `CC1(C(=O)Nc2cccc(Oc3ccccc3)c2)CCN1Cc1ccccc1Cl` (centres undefined), the max response was 19% (inactive).

Regarding `Cc1ccc(S(=O)(=O)Oc2ccc(/C=N/NC(=O)c3ccncc3)cc2)cc1`, the max response is 3.82% (inactive).

As for `O=C1c2ccccc2S(=O)(=O)c2cc(N3CCN(c4ccccn4)CC3)ccc21`, the max response was 1.24% (inactive).

For the molecule `CCOC(=O)C1=CCC(c2ccc(F)cc2)N(S(=O)(=O)c2ccc(C)cc2)C1` (centres undefined), the max response is 8.18% (inactive).

In the case of `CCOc1ccc2[nH]c(C(=O)N/N=C/c3cccc(OC)c3OC)cc2c1`, the max response was 8.06% (inactive).

For the molecule `COc1cc(NC(=O)COc2ccccc2Cl)ccc1NC(=O)C(C)C`, the max response is -11.3% (inactive).

Regarding `CCc1nnc(NS(=O)(=O)c2ccc(NC(=O)c3cccc(OC(F)(F)C(F)F)c3)cc2)s1`, the max response was -19.6% (inactive).

As for `O=C(CSc1nnc(SCc2ccc(Cl)cc2)s1)N/N=C/c1ccccc1Cl`, the max response was -9.79% (inactive).

Turning to `N#CCc1c(C#N)c(N)nc(N2CCCC2)c1C#N`, the max response was -5.04% (inactive).

On to `O=C1c2cccnc2C(=O)N1Cc1cccs1`, for which the max response was 0.461% (inactive).

With `COc1ccc(/C=C(/CC(=O)Nc2ccc(C)cc2)c2nc3ccccc3s2)cc1`, the max response is -7.45% (inactive).

For `CN(CC(=O)Nc1cccc(F)c1)C(=O)CC1CCCC1`, the max response was 2.62% (inactive).

Turning to `COc1ccc(/C=N/NC(=O)c2ccc3c(c2)OCCO3)c(OC)c1`, the max response is 3.95% (inactive).

`Cc1cccc(-c2cnc(C(O)c3cc(C)cc(C)c3)[nH]2)c1` (centres undefined): the max response is 0.164% (inactive).

Turning to `CCNC(=O)c1cc2c(c(-c3cccc(-c4cncnc4)c3)n1)[C@H](CCO)N(C(C)=O)C2`, the max response is 1.34% (inactive).

As to `COc1cccc2sc(NNC(=O)c3nc4ccccc4s3)nc12`, the max response was -61.5% (active).

With `COC(=O)[C@@]12C[C@@H](CC(=O)N3CCCCC3)C(=O)N(Cc3ccc4c(c3)OCO4)C1=CCC(C)(C)C2`, the max response is -2.52% (inactive).

As to `O=C(Nc1ccc(OCCO)cc1)c1csc([C@H]2C[C@H](O)[C@@H](CO)O2)n1`, the max response was -3.56% (inactive).

In the case of `COc1ccc(CN2C[C@H]3CON(C)[C@H]3C[C@H]2c2ccc(-c3cccc(F)c3)cc2)cc1`, the max response is 18.3% (inactive).

As for `COc1ccc(S(=O)(=O)c2c[nH]c(=S)[nH]c2=O)cc1Cl`, the max response is -71.5% (active).

As for `CS(=O)(=O)c1ccc2nc(NC(=O)c3ccc(Cl)nc3)sc2c1`, the max response is -8.02% (inactive).

For `Fc1ccc(/C=N/n2c(COc3ccccc3)n[nH]c2=S)cc1`, the max response is 5.11% (inactive).

On to `CCc1nc2c(OCc3ccc(C(F)(F)F)cc3)cccn2c1N(C)C(=O)CC(C)C`, for which the max response is 9.67% (inactive).

Take `CC(C)Cn1c(SCC(=O)Nc2ccc(Cl)cc2F)nc(O)cc1=O`: the max response was 3.57% (inactive).

With `O=C1CSC(=S)N1/N=C/c1ccc(O)c([N+](=O)[O-])c1`, the max response was -104% (active).

In the case of `COc1ccc(C(C(=O)Nc2c(C)cccc2C)N2CCN(c3ccc(C)cc3)CC2)cc1` (centres undefined), the max response was 5.89% (inactive).

Consider `O=C(NN=Cc1ccc(N2CCOCC2)cc1)c1cc2ccccc2cc1O`, for which the max response was -58.2% (active).

Take `COc1cncc(-c2cnc3sc(NCCc4ccccn4)nn23)c1`: the max response was -5.87% (inactive).

As for `C=CCN1C=C2C(=O)C(C)(OC(=O)CCc3ccccc3)C(=O)C=C2C=C1c1ccc(C#N)cc1` (centres undefined), the max response is -25.6% (inactive).

As to `CCCCCNC(=O)C(c1ccc(OC)cc1)n1c(=O)c(-c2ccccc2)nc2ccccc21` (centres undefined), the max response was 8.24% (inactive).

As to `CCOC(=O)[C@]12CCCC=C1N(CCC1=CCCCC1)C(=O)[C@H](CC(=O)N1CCSCC1)C2`, the max response is -1.78% (inactive).

With `COC(=O)c1ccc2nc(-c3ccc(OC)c(OC)c3)c(Cc3ccccc3)n2c1`, the max response was -1.07% (inactive).

Take `Cc1nn(CC(=O)Nc2ccc(F)cc2)c(=O)c2ccccc12`: the max response is -3.79% (inactive).

Turning to `COc1ccc(C(O)C(O)(C(=O)OC(C)C)c2ccc(C)cc2)cc1` (centres undefined), the max response is -0.92% (inactive).

Consider `CCOC(=O)C(Sc1ncc(C#N)c(N)n1)C(C)C` (centres undefined), for which the max response is -50.3% (active).

With `C#CCOc1ccc(/C=C2/C(=O)NN(c3ccccc3)C2=O)cc1OC`, the max response is -22.1% (inactive).

Turning to `COc1ccc(OC)c(C(O)c2ncc(-c3cccc(C(F)(F)F)c3)[nH]2)c1` (centres undefined), the max response is -2.56% (inactive).

As to `COc1ccc(-c2cc3c(c4c2ccn4C)C2CCC3C2)cn1` (centres undefined), the max response is 19.1% (inactive).

For `COc1ccc(-c2cc(C(=O)Nc3ccccc3O)c3ccccc3n2)cc1`, the max response is -106% (active).

On to `O=C(CCc1ccc(O)cc1)NN=Cc1cc(Br)ccc1O`, for which the max response was -16.2% (inactive).

With `O=C(/C=C(O)/C=C/c1ccc(O)cc1)/C=C/c1ccc(O)cc1`, the max response was -59.8% (active).

As for `S=c1[nH]nc(-c2cc(-c3ccsc3)n[nH]2)n1-c1ccccc1`, the max response was -10.2% (inactive).

Take `COc1cc(CN2CC(C)CC(C)C2)cc([N+](=O)[O-])c1O` (centres undefined): the max response was 0.224% (inactive).

`C/C(=N\NC(=O)c1ccc(NS(=O)(=O)c2cccs2)cc1)c1ccc2ccccc2c1`: the max response was -63% (active).

As to `CC(=O)c1cccc(-c2cnc3c(NC=O)cc(-c4ccc(N5CCN(C)CC5)cc4)cn23)c1`, the max response is -0.912% (inactive).

As to `CCC(c1nnnn1Cc1ccco1)N(CCc1ccccc1)Cc1cc2ccc(OC)cc2[nH]c1=O` (centres undefined), the max response is -64.1% (active).

Regarding `O[C@H]1C[C@H](c2ccc(Cl)cc2)N(Cc2cccs2)C[C@@H]1n1cc(C2CC2)nn1`, the max response is 16.1% (inactive).

As for `CN1CCN(c2ccc(NC(=O)c3cc(Cl)c4c(c3)OCCO4)cc2)CC1`, the max response was 3.06% (inactive).

With `CC(=O)c1ccc(-c2cnc3c(NC=O)cc(-c4cccc(NS(C)(=O)=O)c4)cn23)cc1`, the max response is -83.7% (active).

Turning to `COCCNc1nc(Nc2ccccc2Cl)c2sc(-c3ccccc3)cc2n1`, the max response was -2.99% (inactive).

Regarding `O=C1CSC(=S)N1c1ccc(O)cc1`, the max response was -3.72% (inactive).

With `CC(=O)c1sc2nc(SCC(=O)N3CCCCC3)[nH]c(=O)c2c1C`, the max response is -59.2% (active).

Turning to `O=c1[nH]n2c(-c3ccccc3)nc(O)c2c2ccccc12`, the max response is -2.92% (inactive).

For `CC(CNC(=O)Cn1cnc2c(OCc3ccccc3)ncnc21)c1ccccc1` (centres undefined), the max response is 2.34% (inactive).

Turning to `C#CCN(C[C@@H]1[C@@H](OC(=O)NC2CC2)[C@@H](OC(=O)NC2CC2)Cn2c(=O)ccc(=O)n21)S(=O)(=O)c1ccc(C)cc1`, the max response is -1.14% (inactive).

Take `COc1ccc(CCNC(=O)CN(c2ccccc2)S(=O)(=O)c2ccccc2)cc1`: the max response was -3.29% (inactive).

`COc1ccc(OC)c(CN2C(=O)CCC2(C)c2nnnn2Cc2ccccc2)c1` (centres undefined): the max response is 2.57% (inactive).

`OC[C@@H]1CN(Cc2ccncc2)C[C@H](n2cnc3c(N4CCN(c5ccccc5)CC4)ncnc32)O1`: the max response was 3.53% (inactive).

Consider `COC(=O)c1ccc(CN2C(=O)C(Cc3ccccc3)ON=C2c2ncccc2C)o1` (centres undefined), for which the max response is -4% (inactive).

For the molecule `O=C1OCCOC2CCCc3oc(-c4ccccc4)c1c32` (centres undefined), the max response was -3.14% (inactive).

Turning to `Cc1cccc(C)c1Cn1c(C)c(C(=O)NCc2cccc(Cl)c2)sc1=O`, the max response is 9.15% (inactive).

Consider `C[C@@H]1CN([C@H](C)CO)C(=O)CCCn2cc(nn2)CO[C@H]1CN(C)S(C)(=O)=O`, for which the max response is 6.16% (inactive).

For the molecule `Cc1ccc(CNC(=O)c2cccc3c2C(=O)c2ccc(N4CCC(C)CC4)cc2S3(=O)=O)cc1`, the max response is -1.75% (inactive).

As for `CC(=O)Nc1cccc(Nc2ccc(C#N)cc2)c1`, the max response was 1.81% (inactive).

On to `CC(=O)N1c2ccc(S(=O)(=O)N(C)CC(=O)N(C)Cc3ccccc3)cc2CC1C` (centres undefined), for which the max response was -1.34% (inactive).

For the molecule `CC(=O)N(C1=C(Cl)C(=O)c2ccccc2C1=O)c1ccc(C(=O)O)cc1`, the max response was -81.9% (active).

For `CC1=NN(c2ccccc2)C(=O)C1C(=O)c1ccc([N+](=O)[O-])cc1` (centres undefined), the max response is 0.85% (inactive).

Consider `CCc1nc2ccc(C(=O)Nc3cc(-c4ccccc4)ccc3OC)cn2c1N(CC)CC(=O)N(C)C`, for which the max response is 1.18% (inactive).

For the molecule `Cc1ccc(N=C2NC(=O)/C(=C/C=C/c3ccco3)S2)cc1C`, the max response was -76.1% (active).

Turning to `COc1ccc(C2OC(CCc3ccccc3)Cc3[nH]c(=S)[nH]c(=O)c32)cc1` (centres undefined), the max response is -4.14% (inactive).

On to `O=c1ccc2c(-c3ccccc3S(=O)(=O)O)c3ccc(O)c(O)c3oc-2c1O`, for which the max response is -99.8% (active).

Consider `O=c1[nH]c2ccccc2s1`, for which the max response was 5.23% (inactive).

Turning to `CCCCc1c(-c2ccc(Cl)cc2)ncn1CCc1ccccc1OC`, the max response is 19% (inactive).

Take `Cc1ccc(Cc2c(-c3ccc(Cl)cc3)nc3c4ccccc4ccn23)cc1`: the max response is 19.7% (inactive).

On to `COc1ccc(NC(=O)C2Cc3c(-c4ccc5c(c4)OCO5)ccnc3O2)cn1` (centres undefined), for which the max response was -13.8% (inactive).

Turning to `COc1ccc(CC(=O)N/N=C/c2cc([N+](=O)[O-])cc(Br)c2O)cc1`, the max response is -27.2% (inactive).

Take `CCC(C(=O)Nc1c(C)cccc1C)n1c(-c2cc(C)cs2)nc2ccccc21` (centres undefined): the max response is 0.0253% (inactive).

Turning to `CC(Sc1nnnn1C1CCCCC1)C(=O)O` (centres undefined), the max response was -91% (active).

As for `COc1cccc(CNC(=O)COC(=O)CN2C(=O)NC3(CCCCC3C)C2=O)c1` (centres undefined), the max response is -4.41% (inactive).

With `CCc1nnc(NS(=O)(=O)c2ccc(NC(=S)NC(=O)/C=C/c3cccs3)cc2)s1`, the max response is -51.8% (active).

Turning to `O=C(NNC(=S)NCc1ccco1)C(c1ccccc1)c1ccccc1`, the max response was -8.48% (inactive).

Turning to `CC1=C(C(=O)N2CCOCC2)CC(CC(=O)NCCCN(C)C)C(=O)N1Cc1ccc(C(C)(C)C)cc1` (centres undefined), the max response was 1.54% (inactive).

On to `CC(C)CN1C(=O)CN(S(C)(=O)=O)CC1(C)C(=O)NCc1ccccc1` (centres undefined), for which the max response was -3.28% (inactive).

On to `Cc1ccc(OCc2n[nH]c(=S)n2-c2ccccc2)cc1`, for which the max response was -0.211% (inactive).

These data come from PubChem BioAssay AID652105 (National Center for Advancing Translational Sciences (NCATS), 2013).
